In all, about 69,000 compounds went through this assay and about 8,600 (12%) showed an effect of 50% or more. Many of the other results were omitted from the sample, so strong results are more common in it than they were.
Each compound was assayed on Plasmodium berghei (assay: Screen against P. berghei liver stage (PbLuc), transformed with Luciferase, at 10uM). Conditions: tested at 10 uM.
Assay type: functional, HepG2

| SMILES | INHIBITION [%] |
| --- | --- |
| COc1cc(C)sc1C(=O)NCCC(=O)N(C)Cc1ccccc1 | 66.3 |
| N#Cc1cc2cc(Cl)cnc2nc1O | -26.3 |
| Cc1c(Br)c(C(=O)NC(C)c2ccccc2)nn1C (stereo unspecified) | -38.2 |
| CN1CC(=O)N(c2ccsc2)CC12CCN(S(C)(=O)=O)C2 (stereo unspecified) | -12.2 |
| O=S(=O)(c1cc(F)ccc1F)n1cc(Cl)cn1 | 48.8 |
| CCc1nnc(CN(C)C(=O)C(CC)n2c(CC)nc3ccccc32)o1 (stereo unspecified) | 52.7 |
| Cc1cc(SC(C)(C)C)ccc1NC(=O)CNC(N)=O | 22.2 |
| CN(Cc1ccco1)Cc1cncc2c1CCN(c1ncccn1)C2 | 37 |
| CC(=O)Nc1nc(C(=O)NCc2ccc(N3CCCCCC3)nc2)cs1 | 67.2 |
| O=C(C1CC1)N1Cc2[nH]nc(COCc3cccnc3)c2C1 | 11.6 |
| Cc1noc(CCCC(=O)N2CCCC2c2ccsc2)n1 (stereo unspecified) | 0.914 |
| Cc1ccccc1N1CCCN(C(=O)CCCn2ccnc2C)CC1 | 75.4 |
| Cc1ccc(NCc2cccc3cn[nH]c23)cc1OC1CCOC1 (stereo unspecified) | -16.8 |
| CCNC(=O)C1CCN(c2cc(-c3ccccc3)nc3ccnn23)C1 (stereo unspecified) | 33 |
| N#Cc1cccc(N2CCC3(CC2)Nc2ccccc2NC3=O)n1 | 14.3 |
| CC(O)c1cnn(-c2ccccc2)c1 (stereo unspecified) | -6.04 |
| O=C(c1cccs1)N1CC[C@@H](N2CCOCC2)[C@@H]1Cc1ccccc1 | 19.4 |
| COc1ccc(OC)c(CN2CCC(c3cc(O)nc(C)n3)C2)c1 (stereo unspecified) | 41.2 |
| CCc1nc(C)c(C(=O)N2C[C@@H](C(=O)O)[C@H](C3CC3)C2)s1 | 63 |
| CNc1nc2cn(CCc3ccc(F)cc3)c(=O)c-2c[nH]1 | 45.8 |
| c1ccc(CN2CCC3(CC2)CCN(Cc2cccs2)C3)nc1 | -4.27 |
| Cc1noc(C)c1CCC(=O)N1CCN(Cc2cscn2)CC1 | 1.7 |

| SMILES | INHIBITION [%] |
| --- | --- |
| O=C(NCCCNC(=O)c1cccc(O)c1)Nc1ccc(Cl)cc1 | 45.5 |
| COc1ccc(F)cc1CSCC(=O)N(CCC#N)CCC#N | -28.8 |
| Cc1cc(NCc2cc3n(n2)CCCN(C(=O)C2CCC2)C3)nc(N)n1 | 80.2 |
| NS(=O)(=O)c1ccc(NCc2ccccc2F)cc1C(F)(F)F | 82.3 |
| O=C(c1cc(Cl)c[nH]c1=O)N1C[C@H]2CC[C@@H](C1)N(Cc1ccccc1)C2 | -28.7 |
| Cc1cc(C(=O)N(CC2CCCO2)c2ccncc2)c(C)o1 (stereo unspecified) | 26.4 |
| COc1ncnc2c1CCN(Cc1nccs1)CC2 | -20.1 |
| O=C(NCC(c1cccs1)N1CCOCC1)c1ccc(F)cc1Cl (stereo unspecified) | -14.5 |
| Cc1cc(F)ccc1CN1CCCC(O)(CN2CCCC2)C1 (stereo unspecified) | 55 |
| Cc1ncnc2c1CCN(C(=O)c1ccncc1)CC2 | 19.5 |
| Cc1ccccc1CNC(=O)N1C[C@@H]2C[C@H](C(=O)N(C)C)[C@H](C1)O2 | 5.63 |
| Cn1ccnc1CC1CCCN(C(=O)NCCOc2cccnc2)C1 (stereo unspecified) | 44.5 |
| COc1ccccc1CC(C)CC(=O)N(C)Cc1cc(C)on1 (stereo unspecified) | 14.7 |
| O=c1cc2c(nn1CN1CCOCC1)CCC2 | -1.58 |
| O=C1[C@H]2CN(CC3CCOCC3)C[C@H]2CN1c1ccsc1 | 5.63 |
| Cc1nccc(N[C@H]2CN(CCS(C)(=O)=O)C[C@@H]2C2CC2)n1 | 39.3 |
| CC(C)CCN(C(=O)c1nc(S(C)(=O)=O)n2ccccc12)C1CC1 | 17.165 |
| CSCCCNc1ncnc2cccc(F)c12 | 56.7 |
| O=C(NCC1CCS(=O)(=O)C1)N(Cc1ccco1)C1CC1 (stereo unspecified) | 38.2 |
| O=C(NCCn1ccnc1-c1cc2n(n1)CCNC2)c1ccc(F)cc1 | 8.08 |
| CNc1ncc(CN(C)Cc2cc(O)c3cccc(Cl)c3n2)cn1 | 60.4 |
| CCN(CC)C1COc2ccc(Br)cc2C1=O (stereo unspecified) | 39.7 |

| SMILES | INHIBITION [%] |
| --- | --- |
| O=C1CCCN1C(CNS(=O)(=O)C1CC1)Cc1cccc(F)c1 (stereo unspecified) | 58.5 |
| Cc1cc(CN2C[C@H](OCC3CCOCC3)[C@H]3COC[C@H]32)oc1C | 44.4 |
| CC1CN(c2ccc(NC(=O)Cn3cccn3)cc2)CCO1 (stereo unspecified) | 16.5 |
| Cn1c(-c2ccc(F)cc2)cn2cc(C(=O)N3CCC(N)C3)nc2c1=O (stereo unspecified) | 24.4 |
| Fc1cc(CNCc2ccc3c(c2)CCO3)ccc1N1CCOCC1 | 55.1 |
| Cc1cc(C(=O)N2CCC3(C2)CN(c2ccsc2)C(=O)CN3C)[nH]n1 (stereo unspecified) | 46.2 |
| CCc1ccc(C2COCCN2C(=O)Nc2ccc(C#N)cc2)o1 (stereo unspecified) | 65.3 |
| OCC1CCCN1c1cc(NCCc2nccs2)ncn1 (stereo unspecified) | -0.71 |
| Cc1ncsc1C(=O)N(C)Cc1ccccc1 | -15.75 |
| COCC(=O)N1CCC(c2cc(-c3ccc(C)cc3)n[nH]2)C1 (stereo unspecified) | -16.9 |
| O=C1CN(C(=O)CCn2c(C(F)(F)F)cc3cccnc32)CCN1 | 25.6 |
| O=C(C1CCC2(CCN(c3nncs3)CC2)CO1)N1CCCC1 (stereo unspecified) | 57.1 |
| COC(C)(C)C(=O)N1CCC(c2cc(CN(C)C)n(C)n2)CC1 | -42.1 |
| Cc1ncccc1CNCC1CCCN1c1cccnn1 (stereo unspecified) | 7.67 |
| NC(=O)COc1ccc(CN2CCC3(CC2)[C@H](O)C[C@@H]3O)cc1Cl | 28.7 |
| CCN(Cc1cnn(C)c1)C[C@H]1CC[C@@H](Cc2cccc(CN)c2)O1 | 15.1 |
| COCCN1CC(=O)c2sc(NCc3ccccc3)nc2C1 | -0.371 |
| CNc1ncccc1CN1CCCCC1c1ccnc(N)n1 (stereo unspecified) | 32.3 |
| Cc1cccnc1CCNCC1(O)CCCN(CC2CCCCC2)C1=O (stereo unspecified) | 25.8 |
| CS(=O)(=O)NC1CCc2[nH]c(=O)ccc2C1 (stereo unspecified) | 30.5 |
| CNC(=O)NC(=O)CN1CCCC(Cc2ccccc2OC)C1 (stereo unspecified) | -43.6 |
| O=C(c1ccco1)N1C[C@H]2CN(Cc3cccc(F)c3)C(=O)[C@H]2C1 | 1.94 |

| SMILES | INHIBITION [%] |
| --- | --- |
| CNC(=O)C1(C)CCCN(c2cnccn2)C1 (stereo unspecified) | -26.2 |
| O=C(C1CCC2(CCN(c3ncccn3)CC2)CO1)N1CCCC1 (stereo unspecified) | -7.24 |
| Cc1cccc(CO[C@H]2CO[C@@]3(CCN(S(=O)(=O)N(C)C)C3)C2)n1 | 55.5 |
| O=C(c1cccc(Cl)c1)N1CCCC2(CCCNC2)C1 (stereo unspecified) | 0.164 |
| CCO[C@H]1C[C@@H](O)C12CCN(C(=O)CCN1CCCC1=O)CC2 | 14.5 |
| CN(C)C(=O)CN1CCC2(CCCN(c3ncc(F)cn3)C2)C1=O (stereo unspecified) | 11.3 |
| CC(Cn1cc(Cl)cn1)C(=O)Nc1ccc(CN2CCCCCC2)cc1 (stereo unspecified) | 10.9 |
| COCC1N(C(=O)N2CCOCC2)C2CCC1(O)CC2 (stereo unspecified) | 33.6 |
| CC(c1nc(C(C)(C)C)no1)N1CCN(c2ccc(C#N)cn2)CC1 (stereo unspecified) | 23.9 |
| Cc1csc(N2CCCN(C(=O)c3ccsc3)CC2)n1 | -36.4 |
| CC(C)c1ccc(CN2CCN(C(=O)c3cc(C4CC4)[nH]n3)CC2)cc1 | 60.2 |
| O=C(Nc1cccc(F)c1)C1=NOC2(CCNCC2)C1 | -2.41 |
| COC[C@@H]1CCC[C@@]12CN(C(=O)C1CCOCC1)CCO2 | 33.1 |
| CCOCC(=O)NCCCn1ccnc1-c1ccccc1 | 16.5 |
| CS(=O)(=O)NCCCNCc1cc(F)ccc1Br | 30.2 |
| Cc1cc(N2CCOC(c3ccc(C(N)=O)cn3)C2)ncn1 (stereo unspecified) | 36.9 |
| O=C(CCCc1ccccc1)Nc1cnc(N2CCOCC2)nc1 | -33.3 |
| CCC(=O)Nc1cccc(OCC(=O)N(C)Cc2ccon2)c1 | 20.2 |
| Cc1occc(=O)c1OCc1noc(C(=O)NCC(C)C)n1 | 26.9 |
| Cc1nccn1CCN(C)C(=O)c1cn(CC2CCCCC2)nn1 | 41.8 |
| CCN(Cc1cccc(C)c1)Cn1nc(C)c2c(C)onc2c1=O | 49.8 |
| O=C(c1ccc(F)cc1)N1CC[C@H]2[C@H]1CCN2CC1CC1 | -12.2 |

| SMILES | INHIBITION [%] |
| --- | --- |
| CCc1nccn1C1CCCN(C(=O)C2=NN(C)C(=O)CC2)C1 (stereo unspecified) | 53 |
| COC(=O)c1ccc(NC(C)c2ccc3c(c2)CCC(=O)N3)nn1 (stereo unspecified) | 19.7 |
| Cc1nc2ccccc2nc1CN1CCc2c(nc(C3CC3)n2C)C1 | -12.2 |
| Cc1cc(NCCNS(=O)(=O)c2cccc(Cl)c2)nc(C)n1 | 24.7 |
| Cc1ccc(C(=O)CN(C2=NCCCCC2)c2ccccc2)cc1 | 44.1 |
| c1coc(CN2CC[C@@H]3O[C@@H](COCC4CCOCC4)CC[C@@H]32)c1 | -30 |
| CC1CCCCN1c1nc2c(c(=O)[nH]1)CCN(Cc1ccccc1F)C2 (stereo unspecified) | 72.3 |
| CN1CC(c2ccccc2)CC12CCN(C(=O)c1ccncc1)CC2 (stereo unspecified) | 7.6 |
| Fc1ccc(N2CCC3(CC2)CC(OCc2cccnc2)CO3)cc1 (stereo unspecified) | 33.4 |
| Cc1ccc(C(=O)Cc2c(Cl)nc3n(C)c(=O)n(C)c(=O)n23)cc1 | 85 |
| CCNC(=O)CCN1CCCC1c1cccc2c1OCCO2 (stereo unspecified) | -2.23 |
| O=C(C1CCC1)N1CCC2(CC1)CNCCO2 | -12.4 |
| c1cncc(CN(Cc2ccc3c(c2)OCCO3)CC2CCCO2)c1 (stereo unspecified) | -2.98 |
| Fc1ccccc1-c1noc2c1CN(CCN1CCOCC1)CC2 | 34.5 |
| CCc1noc(C2CCCCN2C(=O)c2cccnc2)n1 (stereo unspecified) | -8.9 |
| Cn1nc(CN2CCCC2)c2c1CN(C(=O)Nc1cccc(F)c1)CC2 | 20.1 |
| COc1ccccc1CCN1CCCC(CN(C)Cc2c[nH]c(C)n2)C1 (stereo unspecified) | 85.7 |
| c1ccc(NCc2cnc3n2CCN(CC2CCOC2)CC3)nc1 (stereo unspecified) | 27.6 |
